Consider 23 sequences from paper PMC7819943, “Rice protein-binding microarrays: a tool to detect cis-acting elements near promoter regions in rice”.

The full ranking holds about 39,000 sequences; the median of “fluorescence intensity (a.u.)” is about 4,300, and the highest 2% start at about 39,000. The full list was thinned out, with the highest values kept by preference.

The experiment concerns the target T1, OsSMF1 (Oryza sativa, UniProt Q6ZLB0 1-436).
T1 sequence: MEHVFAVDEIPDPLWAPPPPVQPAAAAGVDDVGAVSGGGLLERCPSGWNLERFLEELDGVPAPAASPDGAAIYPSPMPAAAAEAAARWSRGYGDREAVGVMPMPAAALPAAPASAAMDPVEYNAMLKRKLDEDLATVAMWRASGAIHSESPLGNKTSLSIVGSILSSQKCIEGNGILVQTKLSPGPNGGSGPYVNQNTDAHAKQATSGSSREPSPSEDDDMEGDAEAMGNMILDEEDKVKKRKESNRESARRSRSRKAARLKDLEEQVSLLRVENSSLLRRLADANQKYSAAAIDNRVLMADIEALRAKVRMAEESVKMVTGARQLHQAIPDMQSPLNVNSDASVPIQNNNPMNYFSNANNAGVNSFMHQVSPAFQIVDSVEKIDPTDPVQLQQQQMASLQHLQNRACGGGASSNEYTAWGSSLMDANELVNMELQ
Kind of experiment: protein-binding microarray (RPBM); PBS, 2% BSA, 51.3 ng/ul salmon testes DNA, 50 uM zinc acetate, 200 nM TF, 25 C, 1 h; high values mean tight binding. As to conditions: protein: recombinant; tags: N-terminal polyhistidine and DsRed monomer fusion (pET32a); chain copies: 2; label: CyDye5-dUTP incorporated in the synthesized complementary strand; 3' TTTTT single-stranded linker to array surface; dsDNA, one strand shown. A digest of the protocol:
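A custom Agilent array was converted to double-stranded form by primer extension with Cy5-dUTP and blocked with 2% BSA. Protein at 200 nM in PBS with 2% BSA, salmon testes DNA and 50 µM zinc acetate was applied for 1 h at 25 °C, followed by washing. The proteins were polyhistidine–DsRed N-terminal fusions of transcription factors, expressed in E. coli BL21-CodonPlus and Ni–NTA-purified. The binding signal is per-feature fluorescence intensity (arbitrary units) from an Axon 4000B scanner.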
Regarding “CCGAATCCGGCCACCCCGCCGCCTCCACGCGCATCACCGCCGGAGTCACCTAGTGCAG”, the binding signal is 3220 fluorescence intensity (a.u.).
As for “CCATATAGGAATTTAAAACTAACTAAAATTCGGAATAAACCGGAGTCACCTAGTGCAG”, the figure is 3400 fluorescence intensity (a.u.); as for “CCTCGGGGAGGGCGTGGCAAGCGGCACGCGTGGCGGGGAGCGGAGTCACCTAGTGCAG”, 5890 fluorescence intensity (a.u.).
As for “TAGTTAATAAAAGTCAAAATGAAGTCACAATTTGCCACGTCGGAGTCACCTAGTGCAG”, the figure is 8180 fluorescence intensity (a.u.).
Next, “ACGGCGGGAACAATTGTGGGCGGTGGCCTTGGCCGAATCGCGGAGTCACCTAGTGCAG”: 55000 fluorescence intensity (a.u.); “TAAATTTTAATTTTCTGATTGGTATGCCACGTTAGTGAAACGGAGTCACCTAGTGCAG”: 3420 fluorescence intensity (a.u.).
For “GAACGGAACGCAACGTGCGGAGAGAGAGCGAGAGAGAAGCCGGAGTCACCTAGTGCAG”, the binding signal is 30600 fluorescence intensity (a.u.).
As for “GCCCATGTACGATGACGTGTACCCTATTGTCTTCTACTAGCGGAGTCACCTAGTGCAG”, the figure is 21600 fluorescence intensity (a.u.); as for “AGGAAAGGTTAATTACGTACGTACACGGGAAGGAGTAACCCGGAGTCACCTAGTGCAG”, 3340 fluorescence intensity (a.u.); as for “GAACGGGACCAGCTACTATAGTGAAATTTAGATTTCAAAGCGGAGTCACCTAGTGCAG”, 42200 fluorescence intensity (a.u.).
Next, “CCGGCGTGGCGACGTCAGTACTCTCTTCTGCTTCATTTCTCGGAGTCACCTAGTGCAG”: 7490 fluorescence intensity (a.u.); “CGAACGAGAATTCATGGAATCCAAGAAAAGAGACACGTGTCGGAGTCACCTAGTGCAG”: 5610 fluorescence intensity (a.u.).
Next, “GTGTGTGTGTGTGCTGCGTGTGCGTGTGCGCGCGCGTGCCCGGAGTCACCTAGTGCAG”: 5210 fluorescence intensity (a.u.).
Consider “TTTTCCAACTTACCTCCTTCATTTTCCACGCGCACATTTTCGGAGTCACCTAGTGCAG”, for which the binding signal is 65500 fluorescence intensity (a.u.).
Next, “TATGGGGCCGTGATATTCAATGTGATGTGCATACAGCATGCGGAGTCACCTAGTGCAG”: 3720 fluorescence intensity (a.u.); “TTCCTCGCGCTCCCACGCCACGCAGCAGCCGCAGATCTCCCGGAGTCACCTAGTGCAG”: 3630 fluorescence intensity (a.u.); “TTATTAGCAACCACCGTCACATATAAATTAATATGTGCCGCGGAGTCACCTAGTGCAG”: 3710 fluorescence intensity (a.u.).
Consider “GGGGACATTACTCCGTGGTTTACATGTCATCCAAATAGTTCGGAGTCACCTAGTGCAG”, for which the binding signal is 5320 fluorescence intensity (a.u.).
As for “TCCATGCTGGTTTTAGTCCTACGTGACAATACAGTCAGCACGGAGTCACCTAGTGCAG”, the figure is 5640 fluorescence intensity (a.u.).
As for “ATTCTTTTACCGCGTTGATGAATCGGATTCGTTCCGGTTTCGGAGTCACCTAGTGCAG”, the figure is 3360 fluorescence intensity (a.u.); as for “TCAAGTCATGAATTCTCCTATTTCAAGTCACTTCAGAAGTCGGAGTCACCTAGTGCAG”, 3330 fluorescence intensity (a.u.).
As for “AAACGATAATATACCTTGTATAGTCATCCAACTCTTATTTCGGAGTCACCTAGTGCAG”, the figure is 3630 fluorescence intensity (a.u.); as for “AACCTCCATCTCCCGCCCAGTGCCGCCGCGCCACGTCACCCGGAGTCACCTAGTGCAG”, 39100 fluorescence intensity (a.u.).
